Among the data in PubChem BioAssay (EPA / NIEHS) are AC50 and outcome values, retold here.

The term AC50 denotes the midpoint of the concentration-response curve, whichever way the signal moves.

A short description of assay [1]: ATG_XTT_Cytotoxicity: Cytotoxicity Assessment in the Attagene TRANS-FACTORIAL HepG2 Assay (AID 2283584).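 On AC50: XTT signal for cell number as viability in transfected HepG2 cells; cells exposed to compound for 24 h before reading; active means loss of viability signal versus DMSO baseline.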 The essentials: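 HepG2 cells transiently transfected with GAL4-UAS multiple reporter units, dosed 24 h; cytotoxicity read by XTT as loss of signal versus DMSO baseline.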
A short description of assay [2]: TOX21_p53_BLA_p2_viability: Viability Assessment in the Tox21 HCT-116 p53 Agonism Beta-lactamase Assay, Phase 2 (AID 2283591).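 Further: actives lower the ATP signal meaning cytotoxicity.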 The essentials:
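Cytotoxicity readout: CellTiter-Glo ATP luminescence, 30 min at room temperature, after the beta-lactamase read. Cells were HCT116 exposed 16 h at 37C to compounds pin-transferred at 217-fold dilution from DMSO stocks.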

Assay [3] addresses Cellular tumor antigen p53 (Homo sapiens) (UniProt P04637). In words: TOX21_p53_BLA_p2_ratio: Tox21 HCT-116 p53 Agonism Beta-lactamase Assay, Ratio, Phase 2 (AID 2283592). The essentials:
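First, HCT116 reporter cells settle for 5 h at 37C. Next, DMSO compound solutions are pinned in (217-fold dilution) and left 16 h. Finally, CCF4-AM substrate is loaded 2 h at room temperature and the 460/530 nm ratio read.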

The nature of assay [4]: TOX21_p53_BLA_p3_viability: Viability Assessment in the Tox21 HCT-116 p53 Agonism Beta-lactamase Assay, Phase 3 (AID 2283593).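 Further: cells exposed to compound for 16 h before reading.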 The method in brief:
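Cellular ATP was quantified by CellTiter-Glo luminescence, read after 30 min at room temperature. Beforehand, HCT116 cells (4000/well) received compound 5 h post-seeding, 217-fold diluted from DMSO, then incubated 16 h at 37C.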

For assay [5], the target named is Cellular tumor antigen p53 (Homo sapiens) (UniProt P04637). In words: TOX21_p53_BLA_p3_ratio: Tox21 HCT-116 p53 Agonism Beta-lactamase Assay, Ratio, Phase 3 (AID 2283596). The method in brief:
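Cells were seeded at 4000/well, rested 5 h at 37C, then dosed with DMSO compound solutions (217-fold dilution) for 16 h. CCF4-AM substrate was loaded for 2 h at room temperature, and the 460/530 nm emission ratio was fitted for gain of signal versus DMSO.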

Assay [6] is described as follows: TOX21_p53_BLA_p4_viability: Viability Assessment in the Tox21 HCT-116 p53 Agonism Beta-lactamase Assay, Phase 4 (AID 2283597).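 Further: hits lower the luminescence signal meaning cytotoxicity.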 The method in brief:
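4000 HCT116 cells per well; 5 h attachment; compounds from DMSO, 217-fold dilution; 16 h at 37C. Then CCF4-AM, 2 h RT, followed by CellTiter-Glo, 30 min RT, luminescence. Decrease = cytotoxicity.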

The target of assay [7] is Cellular tumor antigen p53 (Homo sapiens) (UniProt P04637). In words: TOX21_p53_BLA_p5_ratio: Tox21 HCT-116 p53 Agonism Beta-lactamase Assay, Ratio, Phase 5 (AID 2283599). The essentials: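 Beta-lactamase reporter ratio (blue 460 nm over green 530 nm, 405 nm excitation) after 2 h CCF4-AM loading, in HCT-116 cells exposed 16 h at 37 C to compounds pinned at 217-fold dilution. Increases relative to DMSO baseline scored.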
Sequence of Cellular tumor antigen p53 (Homo sapiens) (P04637 whole entry, looked up): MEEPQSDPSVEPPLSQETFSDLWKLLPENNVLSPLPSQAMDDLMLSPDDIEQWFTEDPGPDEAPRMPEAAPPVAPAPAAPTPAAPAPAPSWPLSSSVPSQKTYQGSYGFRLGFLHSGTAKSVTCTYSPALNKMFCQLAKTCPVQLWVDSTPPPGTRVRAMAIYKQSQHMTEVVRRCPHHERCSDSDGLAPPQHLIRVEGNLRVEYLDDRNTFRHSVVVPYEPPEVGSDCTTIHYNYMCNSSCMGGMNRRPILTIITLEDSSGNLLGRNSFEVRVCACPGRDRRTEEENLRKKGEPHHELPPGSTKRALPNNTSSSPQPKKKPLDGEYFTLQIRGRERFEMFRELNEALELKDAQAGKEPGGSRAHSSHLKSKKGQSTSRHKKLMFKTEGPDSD

Assay [8] is described as follows: TOX21_p53_BLA_p5_viability: Viability Assessment in the Tox21 HCT-116 p53 Agonism Beta-lactamase Assay, Phase 5 (AID 2283600). The essentials: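 Decreased CellTiter-Glo luminescence denotes lost viability. Exposure: 16 h at 37C, 5% CO2, with compounds from DMSO stocks diluted 217-fold in wells of 4000 cells.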
In assay [9] the target is Cellular tumor antigen p53 (Homo sapiens) (UniProt P04637). In words: TOX21_p53_BLA_p4_ratio: Tox21 HCT-116 p53 Agonism Beta-lactamase Assay, Ratio, Phase 4 (AID 2283601). The method in brief: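 Signal is the blue/green (460nm/530nm) ratio of cleaved versus uncleaved CCF4-AM substrate, read after 2 h substrate loading. Cells were HCT116 carrying the p53-responsive beta-lactamase reporter, dosed 16 h at 37C, 5% CO2; CellTiter-Glo measured in parallel.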

SMILES strings stand for the structures. Values joined by “and” are separate entries in the source; they are usually repeats but may differ in a detail not shown here. Identical values can stand only once. Records with an inconclusive call do not appear. More than one record can exist for a structure, and the calls need not agree. Active and inactive are the calls of the source. How the source made its calls: active means hit-call score of the fitted dose curve at least 0.9, where 1 is the maximum; inconclusive means response in the unintended direction; inactive means score below 0.9.

On to `[O-]n1ccccc1=S.[O-]n1ccccc1=S.[Zn+2]`, for which the concentration at half-maximal activity (AC50) in [1] is 2.87 µM (active); in [2], 14.3 µM (active) [middle of 4 runs]; in assay [3], 33.8 µM (active) [middle of 4 runs]; in assay [4] it was 20.3 µM (active) [middle of 4 runs]; in [5], 35.7 µM (active) [middle of 4 runs]; in assay [6], 15.4 µM (active) [middle of 4 runs]. For the same compound, the AC50 in assay [7] was 24.8 µM (active) [middle of 4 runs]; in assay [8] it was 19.1 µM (active) [middle of 4 runs]; in [9], 21.1 µM (active) [middle of 4 runs].

Consider `NCCNc1cccc2ccccc12`, for which the outcome in [1], in assay [2], in [3], in [4], in assay [5] and in assay [6] was inactive. Moreover, the outcome in assay [7], in [8] and in assay [9] was inactive.

Take `OCC#CCO`: the outcome in assay [1], in assay [2], in assay [3], in assay [4], in assay [5] and in [6] was inactive. Also, the result in assay [7] and in assay [9] was inactive.

As to `CC(Oc1cc(Cl)ccc1Cl)C(=O)O` (configuration not stated), the call in assay [1], in assay [2], in [3] and in assay [4] was inactive.

Take `OCCOCCN1CCN(C2=Nc3ccccc3Sc3ccccc32)CC1`: the result in assay [1], in assay [2], in assay [3], in [4], in [5] and in [6] was inactive. The result in assay [7] and in assay [9] was inactive.

On to `Clc1ccc(C(c2ccccc2Cl)C(Cl)Cl)cc1` (configuration not stated), for which the AC50 in assay [1] was 148 µM (active); in [2], 46.1 µM (active) and 30.1 µM (active); in assay [3], 83.3 µM (active) and 39.1 µM (active); in [4] it was 67.7 µM (active) and 31.2 µM (active); in [5], 55.9 µM (active) and 37.2 µM (active); in assay [6], 64.3 µM (active) and 25.8 µM (active). Also, the AC50 in assay [8] was 72.7 µM (active) and 35.9 µM (active); in assay [9] it was 82.4 µM (active) and 36.6 µM (active). For the same compound, the compound was called inactive in [1].

As for `C=CC(=O)OCCCC`, the compound was classed as inactive in assay [1], in [2], in assay [3], in [4], in assay [5] and in assay [6]. In addition, the outcome in assay [7] and in assay [9] was inactive.

Consider `OCCCCC(O)CO` (configuration not stated), for which the outcome in assay [1], in [2], in assay [3], in assay [4], in assay [5] and in assay [6] was inactive. Also, the outcome in assay [7], in assay [8] and in assay [9] was inactive.

For `CC(CN=Cc1ccccc1O)N=Cc1ccccc1O` (configuration not stated), the compound was classed as inactive in assay [1], in [2], in assay [3], in assay [4] and in assay [5].

As for `Cc1[nH]c(=O)c(C#N)cc1-c1ccncc1`, the outcome in assay [1], in assay [2], in assay [3], in assay [4], in assay [5] and in assay [6] was inactive. Moreover, the result in assay [7] and in assay [9] was inactive.
